Compound activity: PubChem, National Center for Advancing Translational Sciences (NCATS)
PI5P4K alpha inh – PI5P4K alpha (human) kinase inhibition. PI5P4Kalpha enzyme, ADP-Glo luminescence, 60 min; stronger effect = lower value. max response, %. actives 1.2% (n = 330,000); active = max response of -50% or lower; inconclusive = between -30% and -50%; inactive = -30% or higher; note: value at the top dose of about 77 µM
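Luminescence from ADP-Glo served as readout of PI5P4Kalpha activity in a qHTS format. Reaction: enzyme, substrate, compound, ATP at 5 microM final, 60 min at RT.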
Pol eta inh-1 – DNA polymerase eta (human) inhibition | Potency, µM (doses to about 114 µM), most hits filed as inhibitors | actives 1.2% (n = 390,000) | recombinant Pol eta, fluorescent DNA replication assay
Target sequence (Q9Y253 whole entry, looked up): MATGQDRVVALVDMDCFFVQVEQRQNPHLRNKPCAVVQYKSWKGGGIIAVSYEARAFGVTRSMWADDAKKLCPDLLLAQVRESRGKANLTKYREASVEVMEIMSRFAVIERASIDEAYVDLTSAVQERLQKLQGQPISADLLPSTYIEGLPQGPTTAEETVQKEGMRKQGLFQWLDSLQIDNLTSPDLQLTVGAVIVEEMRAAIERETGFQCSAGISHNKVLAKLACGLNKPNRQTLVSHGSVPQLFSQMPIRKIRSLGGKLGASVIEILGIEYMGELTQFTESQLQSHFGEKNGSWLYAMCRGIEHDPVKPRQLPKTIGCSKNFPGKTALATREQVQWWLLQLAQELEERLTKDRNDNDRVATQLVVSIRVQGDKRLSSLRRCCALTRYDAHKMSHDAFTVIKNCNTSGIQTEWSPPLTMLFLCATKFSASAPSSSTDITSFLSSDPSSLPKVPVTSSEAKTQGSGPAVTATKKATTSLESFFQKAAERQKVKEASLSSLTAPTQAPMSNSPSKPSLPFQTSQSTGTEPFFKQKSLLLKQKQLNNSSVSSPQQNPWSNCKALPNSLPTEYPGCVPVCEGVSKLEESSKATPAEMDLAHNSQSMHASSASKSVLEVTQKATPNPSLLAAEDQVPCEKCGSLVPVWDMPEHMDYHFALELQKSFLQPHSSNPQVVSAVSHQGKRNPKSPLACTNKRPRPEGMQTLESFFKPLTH
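Pol eta at 10 nM preincubated with compounds 15 min at room temperature; reaction started with fluorescent substrate (50 nM final) and read kinetically at 0 and 10 min.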
Pol kappa inh-1 – blocks human DNA polymerase kappa activity; Q9UBT6; purified Pol kappa, fluorescent DNA synthesis assay, 10 min; Potency, µM (series often up to 107 µM), actives largely listed as inhibitors; actives 0.53% (n = 400,000); AID 588579
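Here, compound and 10 nM enzyme are combined for 15 min at room temperature; adding 50 nM substrate (final) starts DNA synthesis, tracked by fluorescence at 0 and 10 min against buffer-only wells.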
WRN helicase inh – WRN helicase (human) inhibition. WRN helicase unwinding, fluorescent forked duplex, kinetic. Potency, µM (series often up to 114 µM), actives largely listed as inhibitors. actives 0.46% (n = 360,000). AID 651768; note: nearly all actives have a fitted effect of over 55% in size
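Fluorescence dequenching readout, ex 525 nm/em 598 nm, kinetic mode: forked duplex DNA (100 nM final) with adjacent fluorophore and quencher unwound by WRN (20 nM final) with 2 mM ATP. Compound preincubation 15 min, room temperature.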
POLB inh – DNA polymerase beta (human) inhibition; Pol beta primer extension/strand displacement, fluorescence kinetic; P06746; Potency, µM (highest dose often 114 µM), hits mostly inhibitors; AID 485314; actives 1.3% (n = 340,000)
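Kinetic readout of DNA synthesis with strand displacement by Pol beta. Compound and 10 nM enzyme sit 15 min at room temperature; 50 nM substrate starts the reaction, read immediately and at 10 min.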
Pol iota inh – blocks human DNA polymerase iota activity; Potency, µM (top dose mostly 115 µM), hits mostly inhibitors; actives 1% (n = 390,000); AID 588590; Q9UNA4; Pol iota fluorescent replication assay, 10 min
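Fluorescent replication assay read twice, at 0 min and 10 min after adding 50 nM (final) substrate. Enzyme (10 nM) and compounds were first incubated 15 min at room temperature; enzyme-free buffer wells were negative controls.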
PGK validate – validation of Trypanosoma brucei phosphoglycerate kinase inhibitors | shares compounds with Pol kappa inh-1 | TbPGK coupled GAPDH assay, Kinase-Glo luminescence | Potency, µM (series often up to 57.5 µM), most hits filed as inhibitors | actives 79% (n = 500); note: nearly all actives have a fitted effect of over 65% in size
Pol iota confirm – Confirm cherry-picked inhibitors of human polymerase iota. shares compounds with Pol kappa inh-1. Pol iota primer extension, TAMRA/BHQ fluorescence. Potency, µM, most hits filed as inhibitors. actives 77% (n = 1,500). AID 720496
GALK inh confirm – galactokinase (human) inhibition, confirmation; shares compounds with Pol eta inh-1; purified GALK, Kinase-Glo ATP depletion luminescence; Potency, µM (series often up to 115 µM), usual class: inhibitors; actives 70% (n = 150); AID 2015
Redox cycling – counter-screen for GALK inhibitors: redox cycling H2O2 generation; Potency, µM (series often up to 115 µM), usual class: inhibitors; actives 40% (n = 150); shares compounds with Pol eta inh-1; Phenol red-HRP H2O2 redox cycling, absorbance 600 nm
HEK293 tox – counter-screen for GALK inhibitors: HEK293 cell cytotoxicity; shares compounds with Pol eta inh-1; HEK-293 viability, ATP luminescence (CellTiter-Glo), 24/48 h; Potency, µM (series often up to 46.1 µM), actives largely listed as inhibitors; actives 10% (n = 170); AID 2547
Pol kappa inh-2 – confirmation of human DNA polymerase kappa inhibitors | Potency, µM, usual class: inhibitors | shares compounds with Pol eta inh-1 | actives 76% (n = 920) | AID 720501 | purified Pol-kappa, fluorescent strand-displacement substrate
Pol eta inh-2 – Pol eta (human) inhibition, cherry-pick confirmation; shares compounds with Pol eta inh-1; Pol eta primer extension, TAMRA/BHQ fluorescence, 10 min; Potency, µM, actives largely listed as inhibitors; actives 64% (n = 2,600); AID 720502
Each line names hits and unclear results; the compound was inactive in the other large screens (follow-up assays come after a bar, where shown). Compounds with a hit are over-represented: about 2.8% of the library has one in this group of screens. Unless noted, calls come from the whole dose curve; as a rule, active = well fitted curve in the direction sought with a large enough effect; inconclusive = small, poorly fitted or top-dose-only effect, or another doubt; inactive = no such curve, though single readings can be large; an effect the other way counts as inactive or inconclusive.

COc1ccc2[nH]c(=O)cc(C(=O)O)c2c1	Pol eta inh-1 14µM, Pol kappa inh-1 inconclusive, POLB inh 18µM, Pol iota inh inconclusive | Pol iota confirm inconclusive | Pol kappa inh-2 11 | Pol eta inh-2 27
CC(C)OC(=O)C(C(=O)C(F)(F)F)c1cc(NS(=O)(=O)c2ccc3ccccc3c2)c2ccccc2c1O (stereo not drawn)	Pol eta inh-1 inconclusive, WRN helicase inh inconclusive, Pol iota inh inconclusive | GALK inh confirm inconclusive | Redox cycling inactive | HEK293 tox inactive
COc1ccc(-n2nnc(-c3nc(-c4cccs4)no3)c2N)cc1OC	POLB inh inconclusive (no result: PI5P4K alpha inh, WRN helicase inh)
COC(=O)c1ccc2c(=O)n(CCCCCC(=O)NCc3ccc(OC)cc3)c(=O)[nH]c2c1	none (no result: PI5P4K alpha inh, WRN helicase inh)
NN=C1c2ccccc2C(=O)C1C(=O)C(c1ccccc1)c1ccccc1 (stereo not drawn)	PI5P4K alpha inh -51, Pol eta inh-1 inconclusive, Pol kappa inh-1 22µM, WRN helicase inh 50µM, Pol iota inh 40µM (no result: POLB inh) | Pol iota confirm 75 | Pol kappa inh-2 17 | Pol eta inh-2 85
Cc1cccc(Nc2c([N+](=O)[O-])c(=O)oc3ccccc23)c1	none
Cc1c(C(=O)O)sc2nc(/C=C/c3ccccc3OC(F)F)[nH]c(=O)c12	PI5P4K alpha inh -63.0, Pol eta inh-1 inconclusive, POLB inh 39.8µM, Pol iota inh inconclusive | Pol iota confirm 75.2 | Pol eta inh-2 inconclusive
CCc1ccccc1NC(=O)CSc1ccsc1[N+](=O)[O-]	PI5P4K alpha inh -56.6, Pol eta inh-1 31.6µM, Pol kappa inh-1 inconclusive, WRN helicase inh inconclusive, POLB inh 25.1µM, Pol iota inh 17.8µM | Pol iota confirm inconclusive | Pol eta inh-2 60.1
Cc1cc(C(=O)NNC(=O)/C=C/c2ccco2)c(C)o1	PI5P4K alpha inh inconclusive, Pol eta inh-1 2.2µM, Pol kappa inh-1 22µM, WRN helicase inh inconclusive, Pol iota inh 3.2µM (no result: POLB inh) | PGK validate 16µM | Pol iota confirm inconclusive | Pol eta inh-2 17
O/C=c1\ccc2cccc3nc(C(F)(F)F)nc1c23	PI5P4K alpha inh inconclusive, Pol eta inh-1 25µM, Pol kappa inh-1 inconclusive, WRN helicase inh 79µM, POLB inh 3.2µM, Pol iota inh 0.89µM | Pol iota confirm 67 | Pol kappa inh-2 inconclusive | Pol eta inh-2 48
O=S(=O)(c1ccc(Cl)cc1)N1CCCC(c2nc(-c3ccc(F)cc3)no2)C1 (stereo not drawn)	none (no result: POLB inh)
Cc1ccccc1OCc1cc(=O)n2c(-c3ccccc3)csc2n1	none (no result: PI5P4K alpha inh, WRN helicase inh)
O=C1NC(=O)/C(=C\c2ccc(O)cc2O)S1	PI5P4K alpha inh -92, Pol eta inh-1 2.8µM, Pol kappa inh-1 11µM, WRN helicase inh 35µM, POLB inh 1.6µM, Pol iota inh inconclusive | Pol iota confirm 30 | Pol eta inh-2 27
C=C(C)C(=O)Nc1cccc(C2=NOC3(C2)C[C@@H](C(N)=O)N(C(=O)C(=C)C)C3)c1 (stereo partly drawn)	Pol eta inh-1 10µM, Pol kappa inh-1 inconclusive, POLB inh 3.5µM, Pol iota inh 50µM | PGK validate 5.8µM | Pol eta inh-2 17
Cc1ccc(OCCn2c(C3CC(=O)N(Cc4ccc(F)cc4)C3)nc3ccccc32)c(C)c1 (stereo not drawn)	none (no result: PI5P4K alpha inh, WRN helicase inh)
CCCSC1=N/C(=C\C=C\c2ccco2)C(=O)S1	PI5P4K alpha inh -67, Pol eta inh-1 7.1µM, Pol kappa inh-1 22µM, WRN helicase inh inconclusive, POLB inh 5.6µM, Pol iota inh 10µM | Pol iota confirm inconclusive | Pol eta inh-2 60
O=C1/C(=C/c2ccc(O)c(O)c2)Oc2cc(O)ccc21	PI5P4K alpha inh -64, Pol eta inh-1 20µM, Pol kappa inh-1 28µM, WRN helicase inh inconclusive, Pol iota inh inconclusive | Pol iota confirm 24 | Pol eta inh-2 34
Cc1ccccc1CC(=O)Nc1ccc2c(c1)c(=O)n(C)n2-c1ccccc1F	none (no result: Pol eta inh-1, Pol kappa inh-1, POLB inh, Pol iota inh)
CC1(C)OB(c2cnc(C#N)nc2)OC1(C)C	none (no result: PI5P4K alpha inh, Pol eta inh-1, WRN helicase inh, POLB inh)
C=CCNc1nc(NCc2ccc(NC(C)=O)cc2)c2sc(-c3ccccc3)cc2n1	PI5P4K alpha inh inconclusive (no result: Pol eta inh-1, Pol kappa inh-1, POLB inh, Pol iota inh)
CCOC(=O)c1[nH]c2c(c1C)C(=O)CC(c1ccco1)C2 (stereo not drawn)	PI5P4K alpha inh -67.5, Pol eta inh-1 20µM, Pol kappa inh-1 56.2µM, WRN helicase inh inconclusive, POLB inh 28.2µM, Pol iota inh inconclusive | Pol iota confirm 67 | Pol eta inh-2 60.1
NCC(O)c1ccc(O)c(O)c1 (stereo not drawn)	Pol eta inh-1 inconclusive, Pol kappa inh-1 7.5µM, POLB inh 35µM, Pol iota inh 35µM | Pol iota confirm 47 | Pol eta inh-2 inconclusive
CC1=CN2C(=N)/C(=C/c3ccco3)C(=O)N=C2S1	PI5P4K alpha inh inconclusive, Pol eta inh-1 inconclusive, WRN helicase inh inconclusive, POLB inh inconclusive
O=C(Nc1ccc(S(=O)(=O)Nc2ncccn2)cc1)c1ccc(N2CCCC2=O)cc1	Pol eta inh-1 45µM, POLB inh inconclusive, Pol iota inh inconclusive | Pol iota confirm inconclusive | Pol eta inh-2 inconclusive
COc1cccc(/C=N/NC(=O)c2cc(-c3ccccn3)nc3ccccc23)c1O	none (no result: POLB inh)
N#C/C(=C\c1ccc(OCc2ccc(F)cc2)cc1)C(=O)Nc1cccc(C(=O)O)c1	Pol eta inh-1 40µM, Pol kappa inh-1 inconclusive, WRN helicase inh inconclusive, POLB inh inconclusive, Pol iota inh inconclusive | Pol iota confirm inconclusive | Pol kappa inh-2 42 | Pol eta inh-2 inconclusive
O=C(N=C1SC2CS(=O)(=O)CC2N1c1ccc(OC(F)(F)F)cc1)C1CC1 (stereo not drawn)	none
O=C(COC(=O)c1ccccc1O)Nc1ncc(Cl)cc1Cl	PI5P4K alpha inh inconclusive, Pol eta inh-1 18µM, Pol kappa inh-1 35µM, WRN helicase inh inconclusive, Pol iota inh 40µM | Pol iota confirm inconclusive | Pol eta inh-2 27
